Assay outcomes from PubChem BioAssay.
Only some compounds are listed: those with a hit (about 32% of all), similar ones and a draw of the others.
PostGolgi yeast – growth inhibition of a yeast mutant, post-Golgi transport screen | post-Golgi transport phenotypic cell assay | inhibition, % at 10 µM | 98,000 tested, 0.9% active | AID 739;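 also: yeast cells grown in 1536-well plates; yeast grown about 18 h at 30C before absorbance read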
PostGolgi ctrl – inhibits growth of the yeast control strain; inhibition, % at 10 µM; 98,000 tested, 5% active; efflux-deficient yeast background strain, growth absorbance A615, 16 h
CYP2C9 inhib – blocks human cytochrome P450 2C9; AID 777; 96,000 tested, 20% active; CYP2C9 Supersomes, luciferin-H conversion, luminescence; inhibition, % at 5 µM;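 active = blocking of liver enzyme CYP2C9 beyond about 50% at 5 µM, limit read from the data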
CYP2C9 activ – increases human cytochrome P450 2C9 activity. P11712. recombinant CYP2C9, luciferin-H conversion, luminescence; stronger effect = higher value; factor 1 = untreated enzyme, 0 = blocked. activation factor at 5 µM. 96,000 tested, 1.4% active. AID 1024;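 active = activation factor of 2 or more for CYP2C9 at a 5 µM dose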;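 also: 0 = sulfaphenazole-blocked wells and 1 = vehicle-only wells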
CYP2C19 inh – human CYP2C19 inhibition | CYP2C19 Supersomes, luciferin-H EGE luminescence, 30 min | inhibition, % at 5 µM | AID 778 | 96,000 tested, 21% active;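 active = CYP2C19 inhibition above a set limit at 5 µM in the primary screen, cut at about 50% in these data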;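 also: plate controls were negative control wells for no effect and 2.5 mM tranylcypromine positive control for full effect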
Target sequence (P33261 whole entry, looked up): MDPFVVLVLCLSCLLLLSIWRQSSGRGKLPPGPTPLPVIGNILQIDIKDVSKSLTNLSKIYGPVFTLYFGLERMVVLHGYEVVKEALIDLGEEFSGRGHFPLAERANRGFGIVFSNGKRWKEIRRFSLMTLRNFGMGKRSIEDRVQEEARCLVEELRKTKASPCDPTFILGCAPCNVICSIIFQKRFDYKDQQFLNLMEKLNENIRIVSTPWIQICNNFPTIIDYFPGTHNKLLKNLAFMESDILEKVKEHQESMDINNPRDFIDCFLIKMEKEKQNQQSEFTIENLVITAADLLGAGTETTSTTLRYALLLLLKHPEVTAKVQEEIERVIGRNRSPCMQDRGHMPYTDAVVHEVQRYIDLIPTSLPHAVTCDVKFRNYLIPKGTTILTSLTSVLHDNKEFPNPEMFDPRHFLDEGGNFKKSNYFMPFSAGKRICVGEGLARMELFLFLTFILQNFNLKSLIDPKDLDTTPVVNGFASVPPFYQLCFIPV
CYP2C19 activ – increases human CYP2C19 enzyme activity; P33261; recombinant CYP2C19, luciferin-H EGE luminescence; stronger effect = higher value; 0 = fully inhibited enzyme, 1 = untreated enzyme; activation factor at 5 µM; 96,000 tested, under 10 active; AID 1025;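 active = activation factor of at least 2 at 5 µM in the primary screen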;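 also: 0 = wells with 2.5 mM tranylcypromine and 1 = vehicle-only wells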
* marks the source's active call; other numbers are inactive results; . = no result given. Rule as the data show it, unless noted: active = inhibition above about 30%; inactive = the rest.

SMILES	PostGolgi yeast	PostGolgi ctrl	CYP2C9 inhib	CYP2C9 activ	CYP2C19 inh	CYP2C19 activ
O=[N+]([O-])c1ccc(-c2cnc(SCc3ccccc3Cl)[nH]2)cc1	4.0	42.2*	52.1*	0.5	8.3	0.9
O=C(c1ccc(F)cc1)c1ccc(N2CCCC2)cc1	6.3	42.0*	3.9	1	20.9	0.8
CCOC(=O)C1(S(=O)(=O)c2ccccc2)CCN(Cc2ccc(Cl)cc2)CC1	-9.0	1.1	30.2	0.7	45.9	0.5
Cc1cc(C)c(Cn2c(=O)n(CCCC(=O)NCc3ccco3)c(=O)c3sccc32)c(C)c1	24.5	8.9	61.4*	0.4	26.7	0.7
CCOc1ccc(-c2nnn(CC(=O)c3ccc4c(c3)OCCO4)n2)cc1OCC	-11.0	-4.7	26.6	0.7	25.2	0.7
COc1ccc(NS(=O)(=O)c2ccc3oc(SC4CCOC4=O)nc3c2)cc1 (stereo unspecified)	15.4	3.5	100.3*	0	97.2*	0
COCc1cc(C)nc(N2CCOCC2)c1C#N	-0.3	.	-35.7	1.4	-12.8	1.1
Cc1cc(C)c(S(=O)(=O)N(CC(=O)O)CC(=O)O)c(C)c1	-2.5	-4.9	-1.1	1	-11.1	1.1
Cc1ccc(-c2nnc(N3CCN(c4ccccn4)CC3)c3ccccc23)cc1	-0.2	56.6*	31.6	0.7	46.5	0.5
CCOC(=O)C1CCN(C(=O)CN(c2cc(OC)ccc2OC)S(=O)(=O)c2ccccc2)CC1	-17.9	-3.3	44.6	0.6	16.7	0.8
COc1ccc(N2CCN(C(=O)C3CCCN(S(=O)(=O)c4cccc5cccnc45)C3)CC2)cc1 (stereo unspecified)	-8.6	3.9	-12.2	1.1	65.4*	0.3
Nc1ccc(-c2nc3c(Cl)c(N)ccc3[nH]2)cc1	6.1	33.1*	-2.5	1	-6.1	1.1
CCCc1nnc2n1N=C(c1ccc(-c3cc(Cl)ccc3Cl)o1)CS2	3.8	-0.8	.	.	.	.
COC(=O)c1ccccc1NC(=O)CN(C)S(=O)(=O)c1ccc(OC)c(C)c1	12.4	14.3	-14.2	1.1	99.6*	0
COc1ccc(N2CCN(CC(=O)N3CCC(C)CC3)CC2)cc1	-5.6	-3.5	6.3	0.9	12.2	0.9
CCOC(=O)c1c(C)[nH]c2ccc(O)cc12	.	.	-0.2	1	0.7	1
O=C(N/N=C/c1cccc([N+](=O)[O-])c1)C1CC(=O)N(c2ccc(Cl)cc2)C1 (stereo unspecified)	-3.0	12.8	34.9	0.7	14.6	0.9
O=C(COC(=O)C1CC(=O)N(c2ccc3c(c2)OCCO3)C1)NC1CCCc2ccccc21 (stereo unspecified)	-4.7	4.0	21.4	0.8	3.6	1
Cc1ccc(C(=O)CCCn2nnc(-c3cccnc3)n2)cc1C	16.4	5.2	55.1*	0.4	80.0*	0.2
COCCNC(=O)c1onc(CSc2ccc(F)c(F)c2)c1C(=O)O	0.3	-6.2	20.1	0.8	20.0	0.8
COc1ccc(N2C(=O)C(Cl)=C(N3CCN(Cc4ccccc4)CC3)C2=O)cc1	5.6	8.9	42.2	0.6	8.0	0.9
CCOC(=O)CC(=O)CSc1nc2c(cc1C#N)CCC2	-10.8	3.2	19.1	0.8	7.1	0.9
COc1cccc(Nc2c(F)c(F)c(F)c(F)c2C(=O)O)c1	0.2	8.6	61.1*	0.4	8.8	0.9
CCC(=O)N1CCc2cc(Br)cc(S(=O)(=O)CCC(=O)NCCc3ccccc3)c21	-1.3	14.3	71.5*	0.3	29.1	0.7
O=C(CSc1ccccc1)Nc1ccc(S(=O)(=O)NCC2CCCO2)cc1 (stereo unspecified)	4.0	4.1	90.9*	0.1	48.3	0.5
SMILES	PostGolgi yeast	PostGolgi ctrl	CYP2C9 inhib	CYP2C9 activ	CYP2C19 inh	CYP2C19 activ
Cc1ccccc1CS(=O)(=O)CCC(=O)NCc1ccccn1	2.6	3.3	-16.3	1.2	8.1	0.9
CC1(C)C(=O)OC(c2cccs2)C(C)(C)C1=O (stereo unspecified)	5.8	-3.6	4.8	1	70.8*	0.3
O=C(NCc1ccc(Cl)cc1)c1noc2c1CCCC2	0.3	2.1	78.0*	0.2	64.0*	0.4
Cc1ccc(OCC(O)CNC(=O)c2ccccc2C(=O)O)cc1 (stereo unspecified)	10.6	5.9	3.9	1	0.5	1
COc1ccc(NC2c3ccccc3C(=O)N2Cc2ccco2)cc1OC (stereo unspecified)	-11.6	0.8	33.3	0.7	64.2*	0.4
CC1CCCC(C)N1C(=O)Cn1c(=O)sc2ccccc21 (stereo unspecified)	-0.4	8.1	4.3	1	66.9*	0.3
